TGFb inhibitor: qHTS for Inhibitors of TGF-b; HepG2 CAGA-GFP TGF-b/SMAD3 reporter, GFP fluorescence, 18 h; TGF-beta stimulated, 500 pg/mL final; Potency, µM (series often up to 46.1 µM), most hits filed as inhibitors; 410,000 tested, 1.2% active; note: nearly all actives have a fitted effect of over 65% in size
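HEPG2 CAGA-GFP cells (1000/well, DMEM with 1% FBS) were pre-incubated 2 h at 37 degrees C, given compound by pin tool, then stimulated with TGF-beta at 500 pg/mL final for 18 h before per-cell GFP fluorescence imaging.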
ATXN2 expr inh: Primary qHTS for Inhibitors of ATXN expression; Potency, µM (highest dose often 57 µM), hits mostly inhibitors; 360,000 tested, 0.72% active; HEK-293 ATXN2-luciferase reporter, luminescence, 24 h; AID 1745845, 2022; note: nearly all actives have a fitted effect of over 55% in size
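qHTS (up to 57 uM final) was run with 24 h compound exposure of reporter cells at 37 °C. Each well was multiplexed: SteadyGlo luminescence measured ATXN2-luciferase expression after a fluorogenic Gly-Phe-AFC viability readout (25 uM final).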
HepG2 tox-1: qHTS for Inhibitors of TGF-b: Cytotox Counterscreen; AID 588856, 2011; 410,000 tested, 0.76% active; HepG2 CAGA-GFP viability, ATP luminescence, 18 h; Potency, µM (series often up to 46.1 µM), most hits filed as cytotoxic
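CellTiter-Glo luminescence gave cytotoxicity after 18 hours at 37 degrees C. The cells were HepG2 CAGA-GFP in 1% FBS DMEM, stimulated with 500 pg/mL TGF-beta after compound addition. %Activity was normalised to no-cell wells (complete cell-killing) and DMSO (no toxicity), and curves were fitted and classified.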
ATXN viability: Viability Counterscreen for Primary qHTS for Inhibitors of ATXN expression; 400,000 tested, 0.49% active; Potency, µM (titrated, usually from 56.7 µM), usual class: cytotoxic; S2 cells (HEK-293 line with an ATXN2-luciferase reporter) viability, CellTiter-Fluor protease fluorescence, 24 h; note: nearly all actives have a fitted effect of over 40% in size
HT1080 IDH1KD tx: qHTS for induction of synthetic lethality in tumor cells producing 2HG: qHTS for the HT-1080-IDH1KD cell line; HT-1080 IDH1 knockdown viability, ATP luminescence, 48 h; Potency, µM (top dose mostly 46.1 µM), actives largely listed as cytotoxic; 360,000 tested, 2% active; AID 686971, 2013
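IDH1KD HT-1080 cells, 750/well, RPMI + 5% FBS; compound pinned after 2 h settling; 48 h, 37 °C; CellTiter-Glo luminescence; % activity normalised to DMSO and no-cell wells; curves fitted, classed by r2 and efficacy.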
HT1080-NT tox: qHTS for induction of synthetic lethality in tumor cells producing 2HG: qHTS for the HT-1080-NT fibrosarcoma cell line; Potency, µM (titrated, usually from 46.1 µM), actives largely listed as cytotoxic; HT-1080-NT fibrosarcoma viability, CellTiter-Glo ATP luminescence, 48 h; 360,000 tested, 1.6% active;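 note: NT is the 2HG producing partner of a matched IDH1 knockdown line; nearly all actives have a fitted effect of over 55% in size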
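750 cells/well, RPMI + 5% FBS; 2 h settle, compound pin-transfer, 48 h at 37 degrees C. CellTiter-Glo 10 min RT, luminescence. Normalized to DMSO and media-only wells.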
TGFb confirm: qHTS for Inhibitors of TGF-b: Confirmation of Cherry Picks | shares compounds with TGFb inhibitor | 1,600 tested, 63% active | AID 720534, 2013 | HepG2 CAGA-GFP TGF-b reporter, GFP fluorescence, 18 h; cells stimulated with TGF-beta, 500 pg/mL | Potency, µM (series often up to 46.1 µM), most hits filed as inhibitors; note: nearly all actives have a fitted effect of over 65% in size
HepG2 tox-2: qHTS for Inhibitors of TGF-b: Cytotox Counterscreen for Cherry Picks; HepG2 CAGA-GFP viability, ATP luminescence, 18 h; cells stimulated with TGF-beta, 500 pg/mL; 1,600 tested, 27% active; AID 720535, 2013; Potency, µM (highest dose often 46.1 µM), most hits filed as inhibitors; shares compounds with TGFb inhibitor; note: nearly all actives have a fitted effect of over 70% in size
TGFb CCL64 inh: qHTS for Inhibitors of TGF-b: CCL64 Cells Orthogonal Assay for Cherry Picks. shares compounds with TGFb inhibitor. CCL64 CAGA-GFP reporter, TGF-b stimulated, GFP fluorescence, 18 h. Potency, µM (highest dose often 46.1 µM), most hits filed as inhibitors. 1,600 tested, 41% active. AID 720536, 2013; note: nearly all actives have a fitted effect of over 65% in size
TGFb COP inh: qHTS for Inhibitors of TGF-b: Hit Validation in HepG2 Cells using COP promoter; 1,600 tested, 3% active; AID 720537, 2013; HepG2 COP-GFP TGF-b reporter, GFP fluorescence, 18 h; cells stimulated by added recombinant TGF-beta; shares compounds with TGFb inhibitor; Potency, µM (highest dose often 46.1 µM), usual class: inhibitors; note: nearly all actives have a fitted effect of over 70% in size
Numbers stand for hits; n = inactive; u = inconclusive; x = no result given; ! = repeats disagree. In the library only some 3.8% were active in any assay of this set; here they are far more common. Calls come from the whole dose curve; as a rule, active = well fitted curve in the direction sought with a large enough effect; inconclusive = small, poorly fitted or top-dose-only effect, or another doubt; inactive = no such curve, though single readings can be large; an effect the other way counts as inactive or inconclusive.

SMILES	TGFb inhibitor	ATXN2 expr inh	HepG2 tox-1	ATXN viability	HT1080 IDH1KD tx	HT1080-NT tox	TGFb confirm	HepG2 tox-2	TGFb CCL64 inh	TGFb COP inh
CN1CCN(c2ccc([N+](=O)[O-])c3no[n+]([O-])c23)CC1	3.16µM	2.38µM!	8.91µM	x	4.61µM	2.91µM	4.11µM	5.17µM	3.26µM	u
CC12CCC(O)CC1CCC1C2CCC2(C)C(C3=CC(=O)OC3)CCC12O (stereo not given)	3.98µM	0.844µM	n	u	1.16µM	1.46µM	16.4µM	2.59µM	1.3µM	n
Cc1ccc2c(c1)C1C[N+](C)(CC(=O)Nc3ccccc3Cl)CCC1N2C(=O)c1ccccc1Cl (stereo not given)	n	n	n	u	n	n	x	x	x	x
CCc1ccc(CNC(=O)C2CCN(C(=O)c3ccc(-n4c(C)cc5ccccc54)s3)CC2)cc1	u	x	n	x	x	x	x	x	x	x
O=[N+]([O-])c1ccc(N(CCO)CCO)c2c1no[n+]2[O-]	7.08µM	x	n	x	5.8µM	8.2µM	10.3µM	13µM	11.6µM	u
CCOC(=O)c1cccc(NC(=O)NCc2ccc3c(c2)CCN3C(=O)c2ccccc2)c1	u	n	n	n	x	x	x	x	x	x
C=Cc1cc(OC)c2c(c1)c(=O)oc1c2cc(OC)c2c(O)ccc(C3OC(C)C(O)C(C)(O)C3O)c21 (stereo not given)	1.41µM	1.68µM	n	n	1.46µM	9.2µM	0.92µM	1.16µM	2.06µM	n
CNc1ccc2oc(C[C@H]3O[C@@]4(CC[C@H]3C)O[C@H]([C@H](C)C(=O)c3ccc[nH]3)[C@H](C)C[C@H]4C)nc2c1C(=O)O	5.01µM	8.91µM	7.08µM	7.08µM	2.06µM	1.46µM	2.06µM	1.46µM	1.03µM	6.51µM
CCc1ccccc1Nc1nn2c(=O)c3ccc(C(=O)Nc4cc(C)cc(C)c4)cc3nc2s1	n	u	n	u	x	x	x	x	x	x
CCCCN1CCS(=O)(=O)N(Cc2ccccc2Br)CC(C(=O)OC)C1 (stereo not given)	u	n	n	n	n	n	x	x	x	x
COc1ccc(-c2c3c(nc4sc5c(Cl)nc(C)nc5c24)CCC3)cc1	n	n	n	u	n	n	x	x	x	x
COc1ccc(CC2C(=O)NC(C)C(=O)N(C)C3C(=O)N(C)C(Cc4ccc(O)c(c4)Oc4ccc(cc4)C3O)C(=O)NC(C)C(=O)NC(C)C(=O)N2C)cc1 (stereo not given)	n	0.0844µM	n	u	0.0731µM	0.461µM	0.0065µM	1.64µM	0.0116µM	n
CC(CNC(=O)c1ccc(CSc2nc3ccncc3n2Cc2ccc(F)cc2)cc1)c1ccccc1 (stereo not given)	u	n	n	u	x	x	x	x	x	x

Bioassay records deposited in PubChem by National Center for Advancing Translational Sciences (NCATS).
